# In PubChem BioAssay AID1347150 (National Center for Advancing Translational Sciences (NCATS), 2019):
# Records with an inconclusive call do not appear. Calls of active or inactive are those of the source. Calls come from the whole dose curve; as a rule, active = well fitted curve in the direction sought with a large enough effect; inconclusive = small, poorly fitted or top-dose-only effect, or another doubt; inactive = no such curve, though single readings can be large or run the other way.
# Test system: Zika virus NS2B-NS3 protease (linked)
# Experiment: Optimization screen NINDS AMC qHTS for Zika virus inhibitors: Linked NS2B-NS3 protease assay
# Details: recombinant linked NS2B-NS3 protease, AMC fluorogenic substrate; series mostly up to 52.5 µM
# Text: Avindra Nath, Ph.D., National Institute of Neurological Disorders and Stroke (NINDS), Bethesda, MD
# Radhakrishnan Padmanabhan, Ph.D., Georgetown University (GU), Washington D.C.
# Zika Virus causes congenital defects, including microcephaly and is associated with Guillain-Barre syndrome, eningoencephalitis and myelitis in infected adult. […] Using a target-based approach, we hope to establish a screening paradigm to uncover novel, cell-active NS2B-NS3 protease (Zika Virus) specific inhibitors from NCATS' collection of small molecules using qHTS.
# Four assay panel was created to identify potential Zika Virus inhibitors. Namely, (1) GU unlinked NS2B-NS3 AMC tagged protease qHTS, (2) GU unlinked NS2B-NS3 Rhodamine tagged protease qHTS, (3) NINDS linked NS2B-NS3 AMC tagged protease qHTS, (4) NINDS linked NS2B-NS3 Rhodamine tagged protease qHTS. Active compounds were re-acquired and re-screened to confirm inhibition. Inhibitors were further screened against various confirmatory and counterscreens in dose response format.
# Early Translation Branch (ETB)
# National Center for Advancing Translational Sciences (NCATS), Rockville, MD
# National Institute of Health (NIH), Bethesda, Maryland
# For the linked assay, Nath lab (NINDS) provided the purified linked NS2B-NS3 protease which is consists of hydrophilic domain of NS2B linked to the NS3 protease domain by a flexible (-GGGGSGGGG-) linker. Control compound aprotinin is obtained from Thermo Scientific (#78432; Waltham, Massachusetts). NS2B-NS3 AMC substrate (Bz-Nle-Lys-Arg-Arg-AMC; Nle-KRR-AMC) purchased from Bachem (#I-1995; Torrance, CA). Ac-VKTGKR-AMC purchased from Genscript or Bachem, Ac-FAAGKR-AMC purchased from Genscript, Ac-GLVKRR-AMC purchased from Genscript, Ac-LKKR-AMC purchased from Genscript.
# NINDS AMC linked NS2B-NS3 protease qHTS protocol:
# Briefly, 3 microL of Zika virus linked NS2B-NS3 protease (1 nM for linked final concentration), in assay buffer (10 mM Tris-HCl pH 8.0 with 0.01% Tween 20) was dispensed into a 1,536-well solid-bottom black plate (Greiner Bio One, Monroe, NC). Twenty-three nL of compounds (final concentration range 7.28 nM to 114 microM) or control Aprotinin (final concentration range 3.47 nM to 114 microM) were transferred via Wako Pin-tool (Wako Automation, Richmond, VA). Samples were incubated (room temperature, protected from light) for 15 minutes followed by a 1 microL AMC substrate addition of (final concentration of 10 microM; Km = 18.3 µM). Plates were then read immediately on a ViewLux High-throughput CCD imager (PerkinElmer, Waltham, MA) equipped with standard UV fluorescence optics (340(30) nm excitation, 450(20) nm emission) then incubated (room temperature, protected from light) for 15 minutes (~20% conversion). The change in fluorescence intensity over the 15-minute reaction period was normalized against no-inhibitor and no-enzyme controls and the resulting percent inhibition data were fitted to a 4-parameter Hill equation. Aprotinin was used as the intraplate control.
row,Structure (SMILES),outcome
1,CC[C@H](C)[C@H]1O[C@]2(C=C[C@@H]1C)C[C@@H]1C[C@@H](C/C=C(\C)[C@@H](O[C@H]3C[C@H](OC)[C@@H](O[C@H]4C[C@H](OC)[C@@H](O)[C@H](C)O4)[C@H](C)O3)[C@@H](C)/C=C/C=C3\CO[C@@H]4[C@H](O)C(C)=C[C@@H](C(=O)O1)[C@]34O)O2,inactive
2,COC1C(O)C(C)O[C@@H](OC2CC[C@@]3(C)C4CC[C@]5(C)C(C6=CC(=O)OC6)CC[C@@]5(O)C4CC[C@@H]3C2)C1O (stereo partly specified),inactive
3,Cc1ccc2c(c1)[C@]13CCCC[C@@H]1[C@H](C2)N(C)CC3,inactive
4,C=CCN1CC[C@]23CCCCC2[C@H]1Cc1ccc(O)cc13 (stereo partly specified),inactive
5,C[C@H]1[C@H]2Cc3ccc(O)cc3[C@]1(C)CCN2CCc1ccccc1,inactive
6,CC(C)OC(=O)Nc1ccccc1,inactive
7,CN1CC[C@@]23CCCC[C@@H]2[C@@H]1Cc1ccc(O)cc13,inactive
8,CC1OC(O[C@H]2C[C@@H](O)[C@]3(CO)[C@H]4[C@H](O)C[C@]5(C)[C@@H](C6=CC(=O)OC6)CC[C@]5(O)[C@@H]4CC[C@]3(O)C2)C(O)C(O)C1O (stereo partly specified),inactive
9,C[C@@H]1[C@@H]2Cc3ccc(O)cc3[C@@]1(C)CCN2CC1CC1,inactive
10,C=CCN1CCC2(C)c3cc(O)ccc3C[C@H]1[C@H]2C,inactive
11,C[C@H]1O[C@@H](O[C@H]2[C@@H](O)C[C@H](O[C@H]3[C@@H](O)C[C@H](O[C@H]4CC[C@]5(C)C6CC[C@]7(C)[C@@H](C8=CC(=O)OC8)CC[C@]7(O)C6CC[C@@H]5C4)O[C@@H]3C)O[C@@H]2C)C[C@H](O)[C@@H]1O (stereo partly specified),inactive
12,C[C@@H]1O[C@@H](O[C@H]2C[C@@H](O)[C@]3(CO)[C@H]4[C@H](O)C[C@]5(C)[C@@H](C6=CC(=O)OC6)CC[C@]5(O)[C@@H]4CC[C@]3(O)C2)[C@H](O)[C@H](O)[C@H]1O,inactive
13,C[C@@H]1O[C@@H](O[C@H]2C[C@@H](O)[C@]3(CO)C4C(CC[C@]3(O)C2)[C@@]2(O)CC[C@H](C3=CC(=O)OC3)[C@@]2(C)C[C@H]4O)[C@H](O)[C@H](O)[C@H]1O (stereo partly specified),inactive
14,C[C@@H]1[C@@H]2Cc3ccc(O)cc3[C@@]1(C)CCN2CCc1ccccc1,inactive
15,CN1CC[C@@]23CCCCC2C1Cc1ccc(O)cc13 (stereo partly specified),inactive
16,CO[C@H]1[C@@H](O)CC(OC2[C@@H](O)CC(OC3[C@@H](O)C[C@H](OC4CC[C@@]5(C)C(CCC6C5CC(O)[C@]5(C)[C@H](C7=CC(=O)OC7)CCC65O)C4)O[C@@H]3C)O[C@@H]2C)O[C@@H]1C (stereo partly specified),inactive
17,C[C@H]1O[C@@H](O[C@H]2[C@@H](O)C[C@@H](O[C@H]3[C@@H](O)C[C@H](O[C@H]4CC[C@@]5(C)[C@H](CC[C@@H]6[C@@H]5CC[C@]5(C)[C@@H](C7=CC(=O)OC7)CC[C@]65O)C4)O[C@@H]3C)O[C@@H]2C)C[C@H](O)[C@@H]1O,inactive
18,C=CCN1CCC2(C)c3cc(O)ccc3CC1C2C (stereo unspecified),inactive
19,CC(C)=CCN1CC[C@@]2(C)c3cc(O)ccc3C[C@@H]1[C@@H]2C,inactive
20,C[C@H]1O[C@@H](O[C@H]2[C@@H](O)C[C@H](O[C@H]3[C@@H](O)C[C@H](O[C@H]4CC[C@@]5(C)[C@H](CC[C@@H]6[C@@H]5CC[C@]5(C)[C@@H](C7=CC(=O)OC7)CC[C@]65O)C4)O[C@@H]3C)O[C@@H]2C)C[C@H](O)[C@@H]1O,inactive
21,CC1O[C@@H](O[C@@H]2C(O)C[C@H](O[C@@H]3C(O)C[C@@H](OC4CC[C@@]5(C)C6CC[C@]7(C)C(C8=CC(=O)OC8)CC[C@@]7(O)C6CC[C@@H]5C4)OC3C)OC2C)CC(O)[C@H]1O (stereo partly specified),inactive
